Broadly, the inhibition is the relative decrease from the control value, in per cent.

The target of the test is Dual specificity protein phosphatase 3 (Homo sapiens) (UniProt P51452). Put plainly: inhibition of human DUSP3 activity – biochemical, absorbance, uHTS, primary screen (AID 1654).
Where [1] appears, read: recombinant VHR phosphatase, pNPP absorbance, at 13.3 µM, stronger effect = higher value.

About 1,500 (0.52%) of roughly 290,000 compounds were called active. Cut-off read from the data, not from the text of the source: active = inhibition above about 50%; inactive = the rest. Many of the other results were omitted from the sample, so actives are more common in it than they were.

Sequence of Dual specificity protein phosphatase 3 (Homo sapiens) (P51452 whole entry, looked up): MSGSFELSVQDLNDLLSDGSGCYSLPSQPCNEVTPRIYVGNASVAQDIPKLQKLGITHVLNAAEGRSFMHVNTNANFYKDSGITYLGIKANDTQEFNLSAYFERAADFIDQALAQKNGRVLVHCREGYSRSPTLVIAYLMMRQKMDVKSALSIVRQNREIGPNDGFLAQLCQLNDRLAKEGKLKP

For the compound `Cc1cccc(C)c1NC(=O)C(Cl)C(=O)c1ccccc1` (stereo unspecified), under setting [1], the inhibition was 0% (inactive).
Turning to `Nc1nnnn1CC(=O)N/N=C/c1ccc(-c2cccc(Cl)c2)o1`, under setting [1], the inhibition is 5.3% (inactive).
Regarding `Cc1[nH]c2ccccc2c1/C=N\NC(=O)Cn1nnc(-c2ccccc2)n1`, the inhibition under setting [1] was -6.7% (inactive).
The same measure, in the same setting: next, `O=C(Cn1nnc(-c2ccccc2)n1)N/N=C/c1ccc(-c2ccc(Cl)cc2)o1`: 50.8% (active); `Cc1ccc(-c2nc(CS(=O)(=O)CC(=O)NCc3ccc4c(c3)OCO4)c(C)o2)cc1`: 9.7% (inactive).
As to `CN1C2CCC1/C(=C\c1ccccc1Cl)C(=O)/C2=C\c1ccccc1Cl`, the inhibition under setting [1] is -0.2% (inactive).
Still for that read-out and setting: next, `Cc1ccc(N2CCN(C3=NC(=O)/C(=C\c4cccs4)S3)CC2)cc1`: -10.9% (inactive); `CCc1ccc(/C=C2\SC(N3CCOCC3)=NC2=O)cc1`: 19.9% (inactive).
On the same count and under the same terms, as for `Cc1ccsc1/C=C1\SC(N2CCOCC2)=NC1=O`, the figure is 51% (active).
As to `O=[N+]([O-])c1cc(C(F)(F)F)ccc1NCCc1ccncc1`, the inhibition under setting [1] was -7.6% (inactive).
On to `Cc1cc(C)n2nc(SCC(N)=O)nc2n1`, for which, under setting [1], the inhibition is 24.2% (inactive).
Same read-out and setting: next, `Cc1cc(C)n2nc(CNS(=O)(=O)c3c(F)c(F)c(F)c(F)c3F)nc2n1`: 51.3% (active).
Consider `Cc1cc(C)n2nc(C(=O)NC(C)(C)C)nc2n1`, for which the inhibition under setting [1] was 38.4% (inactive).
Same read-out and setting: next, `CCOC(=O)c1c(C)[nH]c(C2=NNC(=NC(C)COC)SC2)c1C` (stereo unspecified): 8.2% (inactive).
Take `Cc1ccc2oc(C(=O)N3CCN(C)C[C@@H]3C(C)C)c(C)c2c1`: the inhibition is, setting by setting: (recombinant VHR phosphatase, pNPP absorbance; at 13.3 µM; stronger effect = higher value) 80.7% (inactive); (recombinant VHR phosphatase, pNPP absorbance; measured here: average of confirmation repeats; at 13.3 µM; stronger effect = higher value) -20.8%.
As to `Cc1ccccc1OCC(=O)NNC(=O)c1cc(S(=O)(=O)N(C)C)ccc1N1CCCC1`, the inhibition under setting [1] is -23.3% (inactive).
For the compound `COCCNC(=O)c1snc2ccc(Cl)cc12`, the inhibition under setting [1] was 50% (active).
Still for that read-out and setting: as for `COCCNC(=O)c1ccc2c(c1)ncn2-c1ccc(C)c(Cl)c1`, the figure is 5.8% (inactive); as for `COCCNC(=O)c1ccc(S(=O)(=O)c2ccc(Cl)cc2)c(NC(C)=O)c1`, 13.8% (inactive); as for `Cc1ccc(C(=O)O/N=C(\N)c2ccccn2)cc1Cl`, 11.4% (inactive).
Turning to `O=S(=O)(NCc1cccnc1)c1ccc(Cl)nc1`, under setting [1], the inhibition was 50.3% (active).
With `CC1CCN(S(=O)(=O)c2ccc(S(=O)(=O)NCc3cccnc3)cc2)CC1`, under setting [1], the inhibition is 40% (inactive).
With `O=S(=O)(NCc1cccnc1)c1ccc(Br)s1`, the inhibition under setting [1] is 35.9% (inactive).
`Cc1ccc(NC(=O)CN(C)C(=O)COC(=O)C(C)(C)Oc2ccc(Cl)cc2)cc1`: the inhibition under setting [1] is -4.4% (inactive).
Still for that read-out and setting: next, `CC(=O)OCCN(CCCn1c(-c2ccncc2)nc2ccccc21)c1nc(-c2ccc(C)cc2)cs1`: 9.5% (inactive); `COc1ccc(C(CCN(Cc2ccc(OC)c(OC)c2)C(=O)CCl)c2ccccc2)cc1` (stereo unspecified): 0.4% (inactive); `Cc1ccc2c(c1)C(c1ccccc1)N(C(=O)c1ccc(F)cc1)CC(=O)N2` (stereo unspecified): 23.9% (inactive).
With `Cc1ccc(/C=N/NC(=O)CSc2ccccn2)o1`, the inhibition under setting [1] was -2.8% (inactive).
Still for that read-out and setting: as for `Cc1ccc(/C=N/NC(=O)CNC(=O)COc2ccccc2)o1`, the figure is 52.9% (active).
Same read-out and setting: next, `CCOc1ccccc1/C=N/NC(=O)CNC(=O)COc1ccccc1`: 26.2% (inactive); `CCOc1ccc(C(C(=O)NCCOC)N(CCOC)C(=O)CCC(=O)Nc2ccccn2)cc1` (stereo unspecified): 36.3% (inactive).
On the same count and under the same terms, next, `CCc1ccc(N2CC(C(=O)NC3=NCCS3)CC2=O)cc1` (stereo unspecified): 54.4% (active); `O=C(c1ccc(Cl)cc1)n1cnc2ccccc21`: 4.1% (inactive).
Take `Cc1cc(C)c(S(=O)(=O)N(C)CC(=O)NCC2CCCO2)c(C)c1` (stereo unspecified): under setting [1], the inhibition is 20.6% (inactive).
Same read-out and setting: next, `COc1ccc(N2CCC(N3CCN(C)C(CCO)C3)CC2)cc1` (stereo unspecified): 6.5% (inactive); `CN(C(=O)c1ccccc1)c1nccnc1C#N`: 25% (inactive); `CCCCC(=O)NCc1ccc(F)cc1`: -4.1% (inactive).
Still for that read-out and setting: next, `O=C1/C(=C/c2ccc(F)cc2)SC(=S)N1CCCC(=O)N1CCCCC1CCO` (stereo unspecified): 42.6% (inactive); `COc1cc2c(cc1OC)C(C)N(S(=O)(=O)c1cnc(Cl)c(Cl)c1)CC2` (stereo unspecified): 51.2% (active).
On to `COc1ccc(NC2CCCN(C(=O)c3ccncc3)C2)cc1` (stereo unspecified), for which the inhibition under setting [1] was 54.2% (active).
On the same count and under the same terms, next, `O=C(Nc1cc(-c2nc3ncccc3o2)ccc1Cl)c1ccco1`: 24% (inactive).
The same measure, in the same setting: next, `Cc1c(C(=O)O)nnn1-c1nonc1N`: 17.9% (inactive); `COC(=O)Cc1cnc(NC(=O)CSc2nc(C(C)C)cc(=O)[nH]2)s1`: -28.8% (inactive).
Same read-out and setting: as for `O=C(O)C1CCC(CNS(=O)(=O)c2ccc(Br)cc2)CC1` (stereo unspecified), the figure is 13.3% (inactive).
With `O=C(Nc1nnc(-c2ccc(Cl)cc2)o1)c1ccccc1Br`, the inhibition under setting [1] is 41.9% (inactive).
Consider `Cn1c(CCNS(=O)(=O)c2ccc(F)cc2)nnc1SCc1cccnc1`, for which the inhibition under setting [1] is 17% (inactive).
Still for that read-out and setting: as for `Cc1c(CCC(=O)O)c(=O)oc2cc(OCc3ccc(Br)cc3)ccc12`, the figure is 2.4% (inactive); as for `CCOc1cc(/C=C2\C(=N)N3N=C(C)SC3=NC2=O)ccc1OCCOc1ccccc1`, 17.9% (inactive).
In the case of `Cc1ccc(C(=O)N2CCCC2)c(F)c1F`, the inhibition under setting [1] is 11.9% (inactive).
Same read-out and setting: next, `COc1ccc(NC(=O)c2cc([N+](=O)[O-])ccc2NC(=O)CNC2CCCCC2C)c(OC)c1` (stereo unspecified): 12.5% (inactive); `COC(=O)CN1C(=O)[C@H]2[C@@H](/C=C/c3ccccc3)N3C(=O)CN(Cc4ccccc4)C(=O)[C@@]3(Cc3ccccc3)[C@H]2C1=O`: 13.4% (inactive).
On the same count and under the same terms, as for `COc1ccc(S(=O)(=O)N2CCC(C(=O)N3CCc4ccccc4C3)CC2)cc1OC`, the figure is 11.7% (inactive).
On the same count and under the same terms, as for `Cc1cc(C)nc(NS(=O)(=O)c2ccc(N3C(=O)C4CCCCC4C3=O)cc2)n1` (stereo unspecified), the figure is 57.6% (active).
Take `O=C1C(Cl)=C(N2CCOCC2)C(=O)N1c1ccccc1`: under setting [1], the inhibition is 29.6% (inactive).
On the same count and under the same terms, as for `CCCC(C)NC(=O)C1CCN(C(=O)C2CC(=O)N(c3ccc(C)cc3)C2)CC1` (stereo unspecified), the figure is 13% (inactive).
On the same count and under the same terms, next, `O=C(O)CC(CC(=O)N1CCOCC1)c1ccccc1` (stereo unspecified): -12.8% (inactive); `COc1ccccc1S(=O)(=O)c1c(C)cc(C)[nH]c1=O`: 8.8% (inactive); `Nc1nonc1-n1nnc(C(=O)N/N=C\c2ccncc2)c1CN1CCCCC1`: 13% (inactive).
The same measure, in the same setting: as for `COc1cc(NC(=S)N2CCCC(C)C2)cc(OC)c1OC` (stereo unspecified), the figure is 56.3% (active); as for `Cc1nc(Nc2ccc3c(c2)OCCO3)c2nnn(Cc3ccccc3Cl)c2n1`, 18.2% (inactive).
With `Cc1ccc(OCC(=O)OC(C)CN(C)Cc2ccccc2)cc1` (stereo unspecified), the inhibition under setting [1] is -3.9% (inactive).
In the case of `CC1(C)CC(=O)C=C(Nc2ccccc2)C1`, under setting [1], the inhibition was -8.5% (inactive).
Same read-out and setting: as for `Fc1ccc(/C=N/n2c(COc3ccccc3)n[nH]c2=S)cc1`, the figure is 26.3% (inactive).
On the same count and under the same terms, next, `COc1ccc(CNC(=O)CN(c2ccc(OC)c(Cl)c2)S(=O)(=O)c2ccc(C)cc2)cc1`: 59.1% (active); `CCc1nnc(NC(=O)c2cccc(S(=O)(=O)N(C)c3ccc(OC)cc3)c2)s1`: 13.9% (inactive); `COC(=O)c1c(NC(=O)COc2ccc(Cl)cc2Cl)sc2c1CC(C)(C)NC2(C)C`: 7.7% (inactive).
Still for that read-out and setting: next, `COc1ccc(-c2cc(C(=O)N(C)Cc3ccccc3)c3ccccc3n2)cc1`: 12.2% (inactive).
With `COc1ccc(OC)c(NC(=O)C2CCCN2S(=O)(=O)c2cccc3nsnc23)c1` (stereo unspecified), under setting [1], the inhibition was 19% (inactive).
On the same count and under the same terms, as for `COc1cc(NC(=S)N2CCCC(C)C2)c(OC)cc1Cl` (stereo unspecified), the figure is 10.6% (inactive).
On the same count and under the same terms, as for `CCn1c(=O)c(=O)n(CC)c2cc(S(=O)(=O)N3CCc4ccccc43)ccc21`, the figure is 50.3% (active); as for `Cc1cc(N2C(=O)C(O)=C(C(=O)c3ccc(C)o3)C2c2ccc(OCc3ccccc3)cc2)no1` (stereo unspecified), 12.3% (inactive); as for `CCOc1cc(C)ccc1OCc1nnc(SCC(=O)Nc2cccc(C(=O)O)c2)n1-c1ccccc1`, -8.4% (inactive).
The same measure, in the same setting: next, `CN(CC(=O)Nc1ccc(F)cc1)C(=O)c1ccc(-c2ccc(Cl)cc2)o1`: 16.7% (inactive); `COc1cccc(-c2coc3cc4oc(=O)c(CC(=O)O)c(C)c4cc23)c1`: 57.3% (active).
In the case of `CN(C)CCN(C(=O)C1=COCCO1)c1nc2ccc(Cl)cc2s1`, the inhibition under setting [1] was 17.5% (inactive).
The same measure, in the same setting: next, `Cn1c(SCC(=O)NC2CCCCC2)nnc1-c1ccc(N)cc1`: 15.8% (inactive); `CC(=O)c1cccc(NC(=O)C2CCCN(S(=O)(=O)c3cccc4nonc34)C2)c1` (stereo unspecified): 50.4% (active); `Cc1ccc(S(=O)(=O)N(CC(=O)Nc2cccnc2)c2ccc(Br)cc2)cc1`: -1.5% (inactive).
The same measure, in the same setting: next, `CCOC(=O)c1sc2nc(C)[nH]c(=O)c2c1C`: 21.7% (inactive); `Cc1ccc2c(c1)N(CC(=O)N1CCCC(C)C1)C(=O)CO2` (stereo unspecified): 7.4% (inactive); `CC(=O)Nc1ccc(Nc2ncnc3c2nnn3Cc2ccccc2Cl)cc1`: 52% (active).
Turning to `CCN(CC)c1ccc(NC(=O)CCc2nnc3ccc(N4CCCCC4)nn23)c(C)c1`, the inhibition under setting [1] is 56.7% (active).
On the same count and under the same terms, next, `CC(=O)c1cccc(NC(=O)C2CCCN2S(=O)(=O)c2cccc3nsnc23)c1` (stereo unspecified): 54.2% (active).
Same read-out and setting: next, `Cn1c(C(=O)N2CCCC(C(=O)NCc3ccccc3)C2)cc2sccc21` (stereo unspecified): 22.8% (inactive).
Still for that read-out and setting: as for `Cc1cc(-c2nnc(SCC(=O)Nc3ccc(F)cc3)n2N)n[nH]1`, the figure is 8% (inactive); as for `O=S(=O)(c1ccc2c(c1)OCCO2)N1CCc2ccccc21`, 13.6% (inactive).
As to `Cc1cc(C)nc(SC2CCCCC2NS(=O)(=O)c2ccc(Cl)cc2)n1` (stereo unspecified), the inhibition under setting [1] was 1.5% (inactive).
With `CC1CCC2(CC1)NC(=O)N(CC(=O)c1ccc3c(c1)OCO3)C2=O` (stereo unspecified), the inhibition under setting [1] is 5.4% (inactive).
In the case of `CCc1ccc(OCC(=O)OC(C)C(=O)NC2CC2)cc1` (stereo unspecified), the inhibition under setting [1] was 5% (inactive).
As for `CCn1c(=S)sc2c(=O)n(CC(=O)Nc3cccc(Br)c3)c(C)nc21`, the inhibition under setting [1] is -3.6% (inactive).
On the same count and under the same terms, as for `CCOCCCNCc1cc(Br)ccc1OCC`, the figure is 3% (inactive); as for `COc1ccc(N2CCN(C(=O)c3ccc(N4CCCCS4(=O)=O)cc3)CC2)cc1`, 21.1% (inactive).
Same read-out and setting: as for `Cc1ccc(NC(=S)N(CCN2CCCCC2)Cc2ccco2)cc1C`, the figure is 5.9% (inactive).
On the same count and under the same terms, as for `Cc1cc(C)c(S(=O)(=O)c2cc(F)ccc2C)c(=O)[nH]1`, the figure is 56.9% (active); as for `COc1ccc2oc(=O)cc(CN3CCOCC3)c2c1`, -2.3% (inactive).

Source of the values: PubChem BioAssay AID1654 (Sanford-Burnham Center for Chemical Genomics, 2009).
